Measured values as given in ChEMBL document CHEMBL4513216, “Probing the Open Global Health Chemical Diversity Library for Multistage-Active Starting Points for Next-Generation Antimalarials” (ACS Infect Dis, 2020).
Screen size: about 68,000 compounds; about 2,700 (4%) showed an effect of 50% or more. This is one part of a sample in which strong results are shown more often than they occur.

The compounds below were run on Plasmodium berghei (assay: Screen against P. berghei liver stage (PbLuc), transformed with Luciferase, at 2uM). Conditions: tested at 2 uM.
Assay type: functional, HepG2

Structure (SMILES)	INHIBITION
CN(CC(=O)Nc1ccncc1)CC1CCCN1c1cccnn1 (stereo not given)	-22.08%
CO[C@@H]1CN(Cc2scnc2C)[C@@H]2CCCO[C@@H]21	34.23%
OCC1(O)CCN(Cc2ccc(C3CCCCO3)o2)CC1 (stereo not given)	61.27%
O=C(CCc1nc(C2CC2)no1)c1ccc(F)c(F)c1	-44.84%
Cc1n[nH]c(C2CN(CC(=O)NCc3cccs3)CCO2)n1 (stereo not given)	34.42%
CN1CCCCC[C@@H]2[C@@H]1[C@H](c1ccccc1)CN2C(=O)c1cccnc1	31.28%
c1csc(CN2CCCN(c3ccc(Cn4ccnc4)cn3)CC2)c1	17.61%
CC(=O)NCCCSC1CCN(c2c(F)cccc2F)C1=O (stereo not given)	41.07%
CC(C)NC(=O)[C@@]12CCO[C@@H]1CCN(Cc1ccc3c(c1)OCO3)C2	50.85%
CC(C)(C)n1cc(C(=O)O)c(-c2ccc(F)cc2F)n1	52.98%
Cc1cc(NC(=O)CN2CCN(c3nccs3)C(C)C2)no1 (stereo not given)	-2.82%
Cc1nnc(CN(C)C2CCCN(Cc3noc(C4CC4)n3)C2)o1 (stereo not given)	62.13%
Cc1ncc(CNC(=O)c2oc3ccccc3c2CN(C)C)s1	-21.47%
O=C(N1CCCC(n2cncn2)C1)C1(c2ccccc2F)CCCC1 (stereo not given)	-15.28%
Cc1cccc(CN2CC3(CCN(C4CCOC4)CC3)OCC2=O)n1 (stereo not given)	15.98%
CCCn1ncc(CN2C[C@@H]3CCCN3C[C@H]2Cc2ccccc2)c1C	37.6%
CN(CC(N)=O)S(=O)(=O)c1ccc(F)cc1F	0.44%
O=C(C1CCOCC1)N1CCc2ncnc(-c3ccc(F)cc3)c2CC1	-7.01%
CNc1cc(C2CCCN2C(=O)c2ccc(=O)[nH]n2)ccn1 (stereo not given)	51.88%
Cc1ncnc2c1CCN(Cc1ccc3c(c1)OCO3)CC2	-39.9%
CCc1noc(C(C)N2CCN(C)CC2)n1 (stereo not given)	9.83%
CCn1cc(NC(=O)c2cccc(OCC(F)(F)F)n2)cn1	-44.13%

Structure (SMILES)	INHIBITION
Cc1cccc(C(=O)N2CC(Cc3nccc4ccn(C)c34)C2)n1	-25.33%
CN(C)Cc1nnc(C2CCCN(c3ncccc3F)C2)n1C (stereo not given)	6.39%
CN(C)C1CCN(C(=O)NCc2ccc(Cn3cncn3)cc2)CC1	-8.87%
COc1ccc(CN2CCc3sccc3C2C)cc1CN1CCOCC1 (stereo not given)	56.39%
CNS(=O)(=O)c1ccc(CNC(=O)N(C)C(C)COC)cc1 (stereo not given)	-30.49%
COc1ccccc1C1CNCCN1C(=O)c1ccc(F)cc1 (stereo not given)	-20.28%
O=C(NCCCc1cccs1)N1CCCCC1CCO (stereo not given)	39.97%
CC(O)CNC(=O)NCc1cccnc1OC1CCCC1 (stereo not given)	59.73%
CC(=O)c1ccc(Cl)c(Cl)c1OCC(=O)NC(C)C	26.27%
O=C(COc1coc(CN2CCOCC2)cc1=O)Nc1ccccc1F	64.35%
CCc1nsc(NC2CCCn3nc(COC)nc32)n1 (stereo not given)	-11.71%
O=C(NCC1CC1)C1CCC2(CN(C(=O)c3ccno3)C2)O1 (stereo not given)	-33.57%
COCc1cccc(NCc2cccnc2)c1	-12.52%
CCn1ccnc1CN1CCN(C(C)C)CC1C (stereo not given)	-49.57%
C=C(C)CN1CCN(Cc2nccn2C)C(C)C1 (stereo not given)	36.95%
COC(=O)c1sccc1S(=O)(=O)NCCC(O)c1ccco1 (stereo not given)	4.89%
Cc1cnc2c(S(=O)(=O)NCC3CC3)cccc2c1	51.94%
COC[C@@H]1CC[C@H]2[C@H](CCN2S(=O)(=O)c2cccc(F)c2)O1	9.46%
COc1cccc(CN(C)CCCn2cnc3c(N)ncnc32)c1	-51.87%
CC(C)NC(=O)c1cc2c(c3ccccc3n2C)n1C(=O)N(C)C	9.21%
CNC(=O)[C@@H](c1ccccc1OC)N1CCC[C@H]1C(=O)NC(C)(C)C	-1.63%
c1cc(-c2noc([C@@H]3CCCN3CC3CC3)n2)cc(N2CCCC2)n1	74.33%

Structure (SMILES)	INHIBITION
Cc1noc(CNc2ccc(C(=O)N3CCCC(C)C3)cc2C)n1 (stereo not given)	31.57%
Cc1ccc(S(=O)(=O)NCC(C)C#N)cc1Br (stereo not given)	4.88%
c1cncc(-c2ccnn2CN2CCOCC2)c1	-31.15%
CNC(=O)c1cccc(NC(=O)Cn2nc(-c3cccs3)oc2=O)c1	17.39%
COC[C@@H]1CCC[C@]12CN(CCc1ccccc1)CCO2	-20.67%
CN(Cc1ccc(Cl)s1)C(=O)c1cccc(OCC(N)=O)c1	26.14%
COc1ccc(CN2CCC[C@@H]3CN(C(=O)c4ccco4)C[C@@H]32)cc1	-24.31%
CN(C)CC1(O)CCCN(C(=O)c2ccccc2-n2cccn2)C1 (stereo not given)	-6.64%
CC(Cc1cn(CCc2nnn[nH]2)nn1)c1ccccc1 (stereo not given)	29.41%
CN(C)CC(=O)NC1CC(C)(C)Cc2nc(C(C)(C)C)ncc21 (stereo not given)	68.39%
Nc1nc(C2CCN(C(=O)c3cncs3)CC2)cs1	0.14%
CCn1cnnc1C1CCN(C(=O)Cc2ccc(OC)c(F)c2)CC1	77.01%
CC(C)N1CCO[C@H]2CN(C(=O)Cc3cccs3)C[C@H]21	9.87%
COc1cccc(OCCc2nc3c(cc2C(N)=O)CCC3)c1	23.18%
O=C(CCc1cc(Cl)no1)N1CCC(c2cc3ncccc3cn2)CC1	15.72%
Cc1ccc(C(=O)N2CCn3c(COCC4CC4)cnc3C2C)nc1 (stereo not given)	-4.95%
CC(C)C(=O)NCc1ccccc1NS(=O)(=O)c1ccccc1	-1.56%
O=C(c1ccccc1-c1nc[nH]n1)N1CCOC(C(F)(F)F)C1 (stereo not given)	-99.7%
O=C(Cc1cccc(F)c1)NCCNCc1cccc(O)c1	57.33%
Cc1ccc(CN2CCCN(Cc3cscn3)CC2)cc1	-6.56%
Cn1cccc1CN1CCC2(CCCN(C(=O)c3cnccn3)C2)C1 (stereo not given)	-30.12%
